The source of these data is PubChem BioAssay AID651599 (National Center for Advancing Translational Sciences (NCATS), 2012).

Records with an inconclusive call do not appear. Unmarked numbers belong to inactive results. The call rests on the fitted dose curve; in most records, active means well fitted inhibition curve with a large enough effect; inconclusive means small, poorly fitted or top-dose-only effect; inactive means no such curve, though single readings can be large or run the other way.
On the % scale 0 is the no-effect control and ±100 the full control effect.

Tumor susceptibility gene 101 protein (Homo sapiens), sequence (Q99816 whole entry, looked up, the tested form may be a part): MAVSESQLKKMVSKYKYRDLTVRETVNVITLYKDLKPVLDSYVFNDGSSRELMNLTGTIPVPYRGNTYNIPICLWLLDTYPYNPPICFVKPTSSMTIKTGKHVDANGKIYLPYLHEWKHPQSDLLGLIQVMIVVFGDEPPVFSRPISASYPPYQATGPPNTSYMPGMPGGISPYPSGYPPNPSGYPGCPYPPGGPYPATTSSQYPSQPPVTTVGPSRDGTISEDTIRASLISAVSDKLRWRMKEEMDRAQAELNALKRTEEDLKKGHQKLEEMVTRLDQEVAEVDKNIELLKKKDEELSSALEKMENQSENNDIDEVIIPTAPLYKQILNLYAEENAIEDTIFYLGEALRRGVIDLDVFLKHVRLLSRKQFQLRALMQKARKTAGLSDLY

This test has as its target Tumor susceptibility gene 101 protein (Homo sapiens) (UniProt Q99816). As to the kind of experiment: qHTS Assay for Iinhibitors of HIV-1 Budding by Blocking the Interaction of PTAP/TSG101: Hit Validation in TR assay. Particulars: Tsg101 binding domain + Texas Red-labeled PTAP peptide, fluorescence polarization, 20 min; series mostly up to 57.5 µM; activity change, negative = inhibition: at the top concentration. An outline of the steps: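 Fluorescence polarization: Tsg101 binding domain (10 uM final) with Texas Red-labelled PTAP peptide (50 nM final) in HEPES pH 7.5, 0.15 M NaCl, Tween 20, EDTA, TCEP; 20 min binding at room temperature after compound addition.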
A general note: Quantitative high-throughput screening tests each substance at several concentrations.
For `COc1c([N+](=O)[O-])c(=O)n(-c2ccccc2)c2ccccc12`, the “activity change, negative = inhibition” value was -0.146%.

With `COc1cc(OC)c(-c2c3cc(O)c(=O)cc-3oc3cc(O)c(O)cc23)cc1OC`, the “activity change, negative = inhibition” value was -25.9%.

For the compound `Nc1cnccc1C(=O)O`, the “activity change, negative = inhibition” value was 3.42%.

Turning to `COc1ccc(OC)c2cc3ccccc3cc12`, the “activity change, negative = inhibition” value was -3.96%.

As for `COc1ccc(OC)c(NC(=O)CCN2CC(C)CC(C)C2)c1` (centres undefined), the “activity change, negative = inhibition” value was -0.696%.

Regarding `CC1=CC(=C(C#N)c2nc3ccccc3s2)C=C(C)N1Cc1ccco1`, the “activity change, negative = inhibition” value was 25.6%.

As to `Cc1cc(/C=C2\SC(=S)NC2=O)c(C)n1-c1ccccc1`, the “activity change, negative = inhibition” value was 13.5%.

`COc1ccc2c3c(cccc13)C(=O)CC2`: the “activity change, negative = inhibition” value was 2.95%.

As to `CC1CCN(c2ccc3c(c2)S(=O)(=O)c2ccccc2C3=O)CC1`, the “activity change, negative = inhibition” value was -17.4%.

In the case of `Cc1cccc(CCNC(=O)c2sc3nc4n(c(=O)c3c2C)CCCC4)c1`, the “activity change, negative = inhibition” value was -20.6%.

Regarding `O=c1[nH]c(S)c(/C=C2\C=Nc3ccccc32)s1`, the “activity change, negative = inhibition” value was -12%.

On to `N#CC(C(=O)OC1CCCCC1)c1nc2ccccc2nc1N1CCOCC1` (centres undefined), for which the “activity change, negative = inhibition” value was 2.32%.

Turning to `CC1CCCN(Cc2c(O)ccc3c2O/C(=C\c2ccco2)C3=O)C1` (centres undefined), the “activity change, negative = inhibition” value is 9.15%.

Regarding `Oc1[nH]c2ccc(Br)cc2c1N=Nc1ccc(F)cc1`, the “activity change, negative = inhibition” value is 25.5%.

Take `COc1ccc(NC(=O)c2nc(-c3ccc(C)cc3)n3c2CCCCC3)cc1`: the “activity change, negative = inhibition” value was -12.4%.

Turning to `COc1ccccc1NC(=O)c1sc2nc(Cc3ccccc3)cc(C(F)(F)F)c2c1N`, the “activity change, negative = inhibition” value was 44.1%.

For the compound `O=[n+]1c2c(n([O-])c3cc(F)c(N4CCCC4)cc31)CCC2`, the “activity change, negative = inhibition” value was 27.5%.

`COCCCNC(=O)C(C#N)c1nc2ccccc2nc1N1CCCC1` (centres undefined): the “activity change, negative = inhibition” value was 25.7%.

In the case of `Cc1cc([N+](=O)[O-])ccc1-c1ccc(/C=N/NC(=O)Cc2ccccc2)o1`, the “activity change, negative = inhibition” value was -16.7%.
